Assay results reported in PubChem BioAssay (Tox21).
Values without a mark were called inactive. Results filed as inconclusive are left out. Entries that show only a call come without a potency. Calls of active or inactive are those of the source. Unless noted, the call rests on the fitted dose curve.

Assays:
[1] = Nuclear factor erythroid 2-related factor 2/antioxidant responsive element (Nrf2/ARE) small molecule agonists: qHTS cell viability counter screen in human keratinocytes (AID 1919968; active means well fitted curve in the direction sought with a large enough effect in the repeat runs; an effect the other way counts as inactive or inconclusive; further: nearly all actives have a fitted effect of over 55% in size; further: potency means the concentration at half of the fitted maximal effect)
Procedure, shortened: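 In human HaCaT keratinocytes stably expressing an ARE-driven luciferase, compound exposure lasted 23 h at 37 C under 5% CO2. Viable cells are quantified with a protease-based fluorogenic reagent (CellTiter-Fluor) read 1 h after addition.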

[2] = biological target: Gonadotropin-releasing hormone receptor (Homo sapiens) (UniProt P30968); experiment: Human gonadotropin-releasing hormone receptor (GnRHR) small molecule agonists, calcium flux assay in GnRHR-HEK293 cells (AID 1920063); further: nearly all actives have a fitted effect of over 35% in size
Procedure, shortened: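 Intracellular calcium rise is the read-out: engineered human GnRHR HEK293 cells, dye-loaded, are exposed to DMSO-dissolved compounds and fluorescence at Ex/Em 480/540 is tracked for 3 min.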

[3] = biological target: KiSS-1 receptor (Homo sapiens) (UniProt Q969F8); experiment: Human kisspeptin (KISS1R) small molecule agonists, calcium flux assay in KISS1R-HEK293 cells (AID 1920064; active means well fitted curve in the direction sought with a large enough effect in the repeat runs; an effect the other way counts as inactive or inconclusive)
Procedure, shortened: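 Concentration-response testing used 15 concentrations in triplicate on human KISS1R-expressing HEK293 cells. Calcium-dependent fluorescence (Ex/Em 480/540) was followed kinetically for 3 min after compound transfer.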

[4] = G protein-coupled receptor (GPCR) small molecule agonists, calcium flux assay: HEK293 wild type cell line counter screen (AID 1920065)
Procedure, shortened: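 Fluorescence intensity signals activation. After overnight (18 h) culture and a 1 h calcium dye load at 37 C, compounds are added by pin tool and the plate read at 480/540 nm for 3 min in 1 s steps.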

[5] = p53 small molecule agonists, cell-based qHTS assay with human liver microsomes (AID 1963577);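 further: p53 response element beta-lactamase reporter cells with liver microsomes plus NADPH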
Procedure, shortened: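 Reporter activation was measured by LiveBLAzer fluorescence intensity in p53RE-bla cells, which had been exposed to compounds for 16 h at 37 C alongside 0.5 mg/mL human liver microsomes and 0.5 mg/mL NADPH (final concentrations).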

[6] = p53 small molecule agonists, cell-based qHTS assay with rat liver microsomes (AID 1963578)
Procedure, shortened: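 Compound in DMSO added to p53RE-bla cells 5 h post-plating; rat microsomes/NADPH 0.5 mg/mL final; 16 h, 37 C; LiveBLAzer 2 h RT.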

[7] = p53 small molecule agonists, cell-based qHTS assay with rat liver microsomes: qHTS cell viability counter screen (AID 1963580); further: nearly all actives have a fitted effect of over 45% in size
Procedure, shortened: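 Cytotoxicity counter screen: intracellular ATP read by CellTiter-Glo luminescence in the p53 reporter wells. HCT-116 p53RE-bla cells were treated for 16 h at 37 C alongside rat liver microsomes and NADPH, each 0.5 mg/mL final.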

[8] = biological target: Beta-2 adrenergic receptor (Homo sapiens) (UniProt P07550); experiment: Adrenergic beta2 receptor (ADRB2) small molecule antagonists, cell-based qHTS assay (AID 1963592); further: series mostly up to about 92 µM; nearly all actives have a fitted effect of over 50% in size
Procedure, shortened: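 Assay format: CHO-ADRB2 cells, 18-20hr seeding at 37C/5% CO2, then compound plus 1nM isoproterenol agonist mix for 0.5hr RT. Homogeneous time-resolved fluorescence cAMP detection after 1hr, expressed as 665/615 nm ratio.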

[9] = biological target: D(2) dopamine receptor (Homo sapiens) (UniProt P14416); experiment: Dopamine D2 receptor (DRD2) small molecule agonists, cell-based qHTS assay (AID 1963594); further: nearly all actives have a fitted effect of over 35% in size
Procedure, shortened: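 cAMP accumulation in DRD2-HEK293 cells measured by HTRF after 1 h detection; compounds added 10 min before NKH477 (200nM […]) forskolin-analogue stimulation, 30 min at room temperature, with Ro20-1724 present at 0.1 mM final.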

[10] = p53 small molecule agonists, cell-based qHTS assay with human liver microsomes: qHTS cell viability counter screen (AID 1963579); further: nearly all actives have a fitted effect of over 45% in size
Procedure, shortened: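 HLM-supplemented (0.5 mg/mL final) and NADPH-supplemented (0.5 mg/mL final) p53RE-bla cultures, 4,000 cells per well, were dosed with compounds in DMSO for 16 h at 37 C; luminescent ATP detection (CellTiter-Glo, 30 min, room temperature) quantified surviving cells.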

[11] = p53 small molecule agonists, cell-based qHTS assay: qHTS cell viability counter screen (AID 1963581); further: nearly all actives have a fitted effect of over 45% in size
Procedure, shortened: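 Luminescence from CellTiter-Glo, reflecting ATP content, serves as the cytotoxicity measure; it is taken after the 2 h reporter substrate step in HCT-116 p53RE-bla cells dosed for 16 h at 37 C.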

[12] = p53 small molecule agonists, cell-based qHTS assay (AID 1963582; active means well fitted activation curve with a large enough effect in the signal ratio in the repeat runs, not every such curve was filed as active; the % refers to the signal ratio)
Procedure, shortened: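 After plating, p53RE-bla cells sat 5 h in the incubator; compounds or DMSO vehicle were pinned in; a 16 h incubation at 37 C followed; FRET substrate was added and, 2 h later at RT, fluorescence was measured.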

[13] = biological target: 5-hydroxytryptamine receptor 2A (Homo sapiens) (UniProt P28223); experiment: 5-hydroxytryptamine receptor 2A (HTR2A) small molecule antagonists, cell-based qHTS assay (AID 1963586); further: nearly all actives have a fitted effect of over 45% in size
Procedure, shortened: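 CHO cells stably expressing human HTR2A were plated for 18 h at 37 C, then loaded with calcium dye for 1 h. Compounds were preincubated 5 min at room temperature before DOI (4 nM solution) was added. Kinetic fluorescence was read for 3 min.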

[14] = biological target: 5-hydroxytryptamine receptor 2A (Homo sapiens) (UniProt P28223); experiment: 5-hydroxytryptamine receptor 2A (HTR2A) small molecule agonists, cell-based qHTS assay (AID 1963587); further: nearly all actives have a fitted effect of over 30% in size
Procedure, shortened: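 Kinetic calcium-flux fluorescence (2 min, 1 sec intervals) after compound addition in agonist mode. HTR2A-CHO cells were cultured 18 h, then dye-loaded 1 h at 37 C.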

[15] = biological target: Muscarinic acetylcholine receptor M1 (Homo sapiens) (UniProt P11229); experiment: Cholinergic receptor muscarinic 1 (CHRM1) small molecule antagonists, cell-based qHTS assay (AID 1963588); further: nearly all actives have a fitted effect of over 40% in size
Procedure, shortened: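 Compounds were tested at 15 concentrations in three independent runs. Dye-loaded CHRM1-CHO cells were exposed 5 min at room temperature before stimulation by acetylcholine added at 50nM. Intracellular calcium was read kinetically on FDSS for 3 min.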

[16] = biological target: Muscarinic acetylcholine receptor M1 (Homo sapiens) (UniProt P11229); experiment: Cholinergic receptor muscarinic 1 (CHRM1) small molecule agonists, cell-based qHTS assay (AID 1963589); further: nearly all actives have a fitted effect of over 35% in size
Procedure, shortened: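 Fluorescent calcium dye reports M1 activation in stably transfected CHO cells. Compounds, 15 concentrations, added after 1 h dye loading at 37 C; kinetic reading at 1 sec intervals.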

[17] = cAMP Responsive Elements (CRE) small molecule agonists, cell-based qHTS assay (AID 1963590)
Procedure, shortened: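 Compound exposure lasted 3 h at 37 C/5% CO2 in CRE-bla HEK 293T cells grown in assay medium with 10% dialyzed FBS and 25 mM HEPES. Reporter signal came from LiveBLAzer B/G FRET substrate, 2 h, room temperature.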

[18] = cAMP Responsive Elements (CRE) small molecule antagonists, cell-based qHTS assay (AID 1963591; active means well fitted inhibition curve with a large enough effect in the signal ratio in the repeat runs, not every such curve was filed as active; the % refers to the signal ratio; further: potency means the concentration at half of the fitted maximal effect)
Procedure, shortened: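 Stimulation used NKH477 at a final 0.25 uM for 3 h in compound-treated CRE-bla HEK293T cells, seeded 18 h beforehand. Reporter activity was measured with LiveBLAzer B/G FRET substrate after 2 h at room temperature.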

[19] = biological target: D(2) dopamine receptor (Homo sapiens) (UniProt P14416); experiment: Dopamine D2 receptor (DRD2) small molecule antagonists, cell-based qHTS assay (AID 1963595; active means well fitted inhibition curve with a large enough effect in the signal ratio in the repeat runs, with a control signal flat; the % refers to the signal ratio)
Procedure, shortened: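 Cells were plated and grown for 24 h at 37 °C. Ro20-1724 (0.1 mM final) went in first, then compound for 10 min. NKH477 (200 nM) with quinpirole (12 nM) followed for 30 min at RT, then HTRF detection reagents for 1 h.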

[20] = biological target: Beta-2 adrenergic receptor (Homo sapiens) (UniProt P07550); experiment: Adrenergic beta2 receptor (ADRB2) small molecule agonists, cell-based qHTS assay (AID 1963593);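 further: CHO cells stably overexpressing human ADRB2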
Procedure, shortened: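 CHO cells stably over-expressing ADRB2 were plated overnight at 37C, then dosed with compounds plus a stimulation mix containing 100uM IBMX and 25uM Ro-20-1724 for 0.5hr at room temperature. cAMP was measured by HTRF competition, 1hr.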

Sequence of Muscarinic acetylcholine receptor M1 (Homo sapiens) (P11229 whole entry, looked up): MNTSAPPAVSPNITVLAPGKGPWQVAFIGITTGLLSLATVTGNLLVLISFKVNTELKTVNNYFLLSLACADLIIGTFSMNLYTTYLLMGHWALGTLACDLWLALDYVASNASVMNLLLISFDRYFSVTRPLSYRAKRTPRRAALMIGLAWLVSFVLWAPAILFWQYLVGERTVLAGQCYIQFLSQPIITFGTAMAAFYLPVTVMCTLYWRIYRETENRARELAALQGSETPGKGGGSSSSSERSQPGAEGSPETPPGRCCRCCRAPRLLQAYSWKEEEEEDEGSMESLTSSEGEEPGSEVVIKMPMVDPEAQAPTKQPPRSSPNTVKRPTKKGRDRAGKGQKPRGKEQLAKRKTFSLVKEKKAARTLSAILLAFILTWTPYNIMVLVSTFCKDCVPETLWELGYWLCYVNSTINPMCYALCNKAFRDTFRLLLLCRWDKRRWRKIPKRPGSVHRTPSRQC
Sequence of Gonadotropin-releasing hormone receptor (Homo sapiens) (P30968 whole entry, looked up): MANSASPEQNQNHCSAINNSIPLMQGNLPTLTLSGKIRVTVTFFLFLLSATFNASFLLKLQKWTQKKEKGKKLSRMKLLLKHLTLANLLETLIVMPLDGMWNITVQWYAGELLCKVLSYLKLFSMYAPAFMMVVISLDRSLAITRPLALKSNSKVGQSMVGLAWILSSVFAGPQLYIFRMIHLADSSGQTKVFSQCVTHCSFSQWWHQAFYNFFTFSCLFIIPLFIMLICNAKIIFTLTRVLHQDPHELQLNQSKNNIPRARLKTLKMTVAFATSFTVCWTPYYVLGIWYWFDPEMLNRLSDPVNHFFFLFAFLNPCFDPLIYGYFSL
Sequence of 5-hydroxytryptamine receptor 2A (Homo sapiens) (P28223 whole entry, looked up): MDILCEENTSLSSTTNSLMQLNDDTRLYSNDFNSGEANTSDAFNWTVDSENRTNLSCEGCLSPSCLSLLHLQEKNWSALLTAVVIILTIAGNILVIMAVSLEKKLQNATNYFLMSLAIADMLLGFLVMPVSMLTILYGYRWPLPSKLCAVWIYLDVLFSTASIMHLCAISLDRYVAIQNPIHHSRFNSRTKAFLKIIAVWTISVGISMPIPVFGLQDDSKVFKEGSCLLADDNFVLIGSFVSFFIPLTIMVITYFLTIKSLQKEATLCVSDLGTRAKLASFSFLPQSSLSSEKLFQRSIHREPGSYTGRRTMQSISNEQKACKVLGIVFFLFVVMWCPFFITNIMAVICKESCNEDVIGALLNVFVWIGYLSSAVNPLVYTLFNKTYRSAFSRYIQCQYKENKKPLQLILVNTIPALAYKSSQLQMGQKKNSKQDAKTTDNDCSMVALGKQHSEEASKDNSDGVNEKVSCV
Sequence of KiSS-1 receptor (Homo sapiens) (Q969F8 whole entry, looked up): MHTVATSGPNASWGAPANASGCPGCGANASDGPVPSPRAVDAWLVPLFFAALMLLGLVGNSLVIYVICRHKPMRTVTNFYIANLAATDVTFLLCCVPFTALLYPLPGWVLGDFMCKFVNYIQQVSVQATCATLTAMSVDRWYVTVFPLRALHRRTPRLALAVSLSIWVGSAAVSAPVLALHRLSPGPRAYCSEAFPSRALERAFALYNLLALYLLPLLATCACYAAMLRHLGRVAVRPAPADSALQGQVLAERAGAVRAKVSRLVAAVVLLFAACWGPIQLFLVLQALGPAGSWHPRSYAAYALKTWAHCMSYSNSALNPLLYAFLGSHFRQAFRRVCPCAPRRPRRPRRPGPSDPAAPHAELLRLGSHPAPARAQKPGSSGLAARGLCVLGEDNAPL
Sequence of Beta-2 adrenergic receptor (Homo sapiens) (P07550 whole entry, looked up): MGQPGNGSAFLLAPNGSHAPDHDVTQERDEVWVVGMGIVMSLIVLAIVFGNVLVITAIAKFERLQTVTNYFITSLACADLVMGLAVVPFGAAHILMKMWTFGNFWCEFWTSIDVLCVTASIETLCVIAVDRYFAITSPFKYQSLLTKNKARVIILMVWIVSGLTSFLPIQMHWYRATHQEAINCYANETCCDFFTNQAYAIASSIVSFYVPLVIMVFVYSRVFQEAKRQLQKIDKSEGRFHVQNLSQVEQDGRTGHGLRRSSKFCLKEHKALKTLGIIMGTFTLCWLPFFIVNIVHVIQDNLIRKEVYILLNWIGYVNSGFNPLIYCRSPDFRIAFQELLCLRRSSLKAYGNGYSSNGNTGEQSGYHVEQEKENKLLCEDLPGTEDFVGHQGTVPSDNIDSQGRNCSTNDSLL
Sequence of D(2) dopamine receptor (Homo sapiens) (P14416 whole entry, looked up): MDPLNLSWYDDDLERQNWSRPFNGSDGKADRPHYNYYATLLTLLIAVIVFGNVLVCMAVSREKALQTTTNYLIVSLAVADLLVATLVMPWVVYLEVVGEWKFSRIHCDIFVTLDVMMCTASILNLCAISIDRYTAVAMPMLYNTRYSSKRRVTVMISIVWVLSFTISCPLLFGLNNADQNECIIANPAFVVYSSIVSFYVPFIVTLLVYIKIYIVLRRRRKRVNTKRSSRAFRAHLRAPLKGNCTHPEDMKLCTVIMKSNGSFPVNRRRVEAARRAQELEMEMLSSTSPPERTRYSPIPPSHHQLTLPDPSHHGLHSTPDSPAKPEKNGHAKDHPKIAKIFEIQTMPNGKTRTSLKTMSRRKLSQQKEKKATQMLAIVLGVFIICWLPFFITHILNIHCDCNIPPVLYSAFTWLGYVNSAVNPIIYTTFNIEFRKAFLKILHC

Compound | Potency [1] | Potency [2] | Potency [3] | Potency [4] | Potency [5] | Potency [6] | Potency [7] | Potency [8] | Potency [9] | Potency [10] | Potency [11] | Potency [12] | Potency [13] | Potency [14] | Potency [15] | Potency [16] | Potency [17] | Potency [18] | Potency [19] | Potency [20]
CN(C)CCCN1c2ccccc2Sc2ccc(Cl)cc21 | 54.5 µM (active) | inactive | inactive | inactive | inactive | inactive | inactive | inactive | inactive | – | – | – | – | – | – | – | – | – | – | –
S=c1nccc[nH]1 | inactive | inactive | inactive | inactive | inactive | – | inactive | inactive | inactive | inactive | inactive | inactive | inactive | inactive | inactive | inactive | inactive | inactive | inactive | –
CC(=O)OCCC(C)CC(C)(C)C (stereo unspecified) | inactive | inactive | inactive | inactive | – | inactive | inactive | – | inactive | inactive | inactive | inactive | inactive | inactive | inactive | inactive | inactive | inactive | inactive | –
Cc1ccc(O)c2ncccc12 | 2.66 µM (active) | inactive | inactive | inactive | inactive | – | – | inactive | – | inactive | inactive | – | inactive | inactive | inactive | inactive | – | 13.3 µM (active) | inactive | –
COCCOC[C@H](CC1(C(=O)NC2CCC(C(=O)O)CC2)CCCC1)C(=O)Oc1ccc2c(c1)CCC2 (stereo partly specified) | inactive | inactive | inactive | inactive | – | inactive | inactive | inactive | inactive | inactive | inactive | inactive | inactive | inactive | inactive | inactive | inactive | – | inactive | –
Nc1nc2ccccc2n1Cc1ccc(F)cc1 | inactive | inactive | inactive | inactive | inactive | inactive | inactive | inactive | inactive | – | inactive | inactive | – | inactive | inactive | inactive | inactive | inactive | inactive | –
c1ccc(B(c2ccccc2)c2ccccc2)cc1 | inactive | inactive | inactive | inactive | – | inactive | inactive | inactive | inactive | inactive | inactive | inactive | inactive | inactive | inactive | – | inactive | 28.5 µM (active) | inactive | –
[Cl][Au]([Cl])[Cl] | 3.06 µM (active) | inactive | inactive | inactive | inactive | inactive | – | inactive | inactive | – | – | – | inactive | inactive | inactive | inactive | – | – | inactive | –
CCC(=O)/C=C/c1ccc(OC)cc1 | inactive | inactive | inactive | inactive | inactive | – | inactive | – | inactive | inactive | inactive | inactive | inactive | – | inactive | inactive | – | – | inactive | inactive
CC1=C(C/C=C(\C)CCC[C@H](C)CCC[C@H](C)CCCC(C)C)C(=O)c2ccccc2C1=O | inactive | inactive | inactive | inactive | – | inactive | inactive | inactive | inactive | inactive | inactive | inactive | inactive | inactive | inactive | inactive | inactive | inactive | inactive | –
CCCOC(=O)c1c(Cl)c(Cl)c(Cl)c(Cl)c1C(=O)OCCC | inactive | inactive | inactive | inactive | inactive | inactive | inactive | inactive | inactive | – | inactive | – | inactive | inactive | inactive | inactive | inactive | inactive | inactive | inactive
C=Cc1ccc(OC(C)=O)cc1 | inactive | inactive | inactive | inactive | inactive | – | inactive | inactive | – | inactive | inactive | inactive | inactive | inactive | inactive | inactive | inactive | inactive | inactive | –
Clc1ccc(C(Cn2ccnc2)OCc2ccc(Sc3ccccc3)cc2)c(Cl)c1 (stereo unspecified) | inactive | inactive | inactive | inactive | inactive | – | inactive | inactive | inactive | inactive | inactive | inactive | – | – | inactive | inactive | inactive | inactive | inactive | –
